# Measurements from paper PMC4336329 (PLoS ONE, 2015).
# In all, about 310,000 compounds went through this assay and about 14,000 (4.5%) showed an effect of 50% or more. The effect is printed as a negative number. This is one part of a sample in which strong results are shown more often than they occur.
# Target: human ether-à-go-go-related gene (hERG) potassium channel (human, UniProt Q12809)
# Test: primary screen, population patch clamp on CHO cells stably expressing hERG; higher = less effect of the substance
# 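Further: peak tail current of the secondary pulse compared with the same well before compound.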
# human ether-à-go-go-related gene (hERG) potassium channel, sequence (Q12809 whole entry, looked up): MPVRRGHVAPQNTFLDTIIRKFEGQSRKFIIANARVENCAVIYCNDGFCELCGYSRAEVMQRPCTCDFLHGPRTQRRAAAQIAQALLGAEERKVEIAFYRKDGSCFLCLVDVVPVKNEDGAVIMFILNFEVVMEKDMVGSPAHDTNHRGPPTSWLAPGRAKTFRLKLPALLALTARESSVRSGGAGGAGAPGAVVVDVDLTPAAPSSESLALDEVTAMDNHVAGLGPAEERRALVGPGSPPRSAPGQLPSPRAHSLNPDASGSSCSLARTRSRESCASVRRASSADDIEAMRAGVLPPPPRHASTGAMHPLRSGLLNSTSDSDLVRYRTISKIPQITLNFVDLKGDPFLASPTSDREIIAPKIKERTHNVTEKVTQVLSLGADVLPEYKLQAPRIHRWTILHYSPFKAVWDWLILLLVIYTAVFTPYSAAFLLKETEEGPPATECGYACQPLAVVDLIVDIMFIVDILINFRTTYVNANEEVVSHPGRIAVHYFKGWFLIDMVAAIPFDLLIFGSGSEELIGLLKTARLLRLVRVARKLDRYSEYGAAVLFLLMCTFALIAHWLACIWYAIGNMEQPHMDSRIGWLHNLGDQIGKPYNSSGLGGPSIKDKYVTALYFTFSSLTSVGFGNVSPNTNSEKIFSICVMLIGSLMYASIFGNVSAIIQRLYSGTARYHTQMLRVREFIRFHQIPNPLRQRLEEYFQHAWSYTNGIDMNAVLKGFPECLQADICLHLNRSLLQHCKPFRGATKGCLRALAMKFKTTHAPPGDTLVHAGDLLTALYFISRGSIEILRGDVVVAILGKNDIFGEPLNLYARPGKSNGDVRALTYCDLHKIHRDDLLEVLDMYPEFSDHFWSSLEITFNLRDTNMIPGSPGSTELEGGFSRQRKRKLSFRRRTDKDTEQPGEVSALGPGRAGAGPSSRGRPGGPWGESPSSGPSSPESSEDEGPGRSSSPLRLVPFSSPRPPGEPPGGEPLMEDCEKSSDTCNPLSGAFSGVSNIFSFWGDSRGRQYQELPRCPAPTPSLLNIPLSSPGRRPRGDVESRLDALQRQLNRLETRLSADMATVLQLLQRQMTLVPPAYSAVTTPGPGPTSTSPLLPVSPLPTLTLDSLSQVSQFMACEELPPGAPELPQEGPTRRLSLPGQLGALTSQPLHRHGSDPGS
row,Structure (SMILES),"hERG current change (%, negative = inhibition) at 10uM [%]"
1,CCCCNC(=O)C1CCC(CNS(=O)(=O)c2c(C)cc(C)cc2C)CC1 (stereo not shown),3.09
2,O=c1c2ccccc2nc(Cc2ccccc2)n1-c1ccc(O)cc1,-23.9
3,CS(=O)(=O)N(CC(=O)N1CCN(Cc2ccccc2)CC1)c1ccccc1F,-5.93
4,COc1ccc(CN(C(=O)c2cccs2)C(C(=O)NC2CCCCC2)c2ccc3ncccc3c2)cc1 (stereo not shown),-47.9
5,Cc1ccc(/C=C2\SC(=S)N(CCCC(=O)Nc3nccs3)C2=O)cc1,15.7
6,COc1ccc(C(=O)N/C(=C\c2ccco2)C(=O)NCc2ccco2)cc1,-19.7
7,O=C(Nc1ccc(OCC(F)(F)C(F)F)c(C(F)(F)F)c1)c1ccccc1O,9.65
8,CCN(CC)c1nc(C)nc2c1sc(=S)n2C,-1.82
9,CN(C)CCNC(=O)c1csc(Nc2cccc3ccccc23)n1,-55.4
10,COc1ccc(S(=O)(=O)N2CCC(NC(=O)c3cccnc3)CC2)cc1,-64.7
11,CCCCCc1nc2c(c3c1CCCC3)CCCC2,-71.7
12,Cc1ccc(SCC2=NN(c3nc(C)cc(C)n3)C(=O)C2)cc1,-16
13,CSc1cccc(N2CC(C(=O)N(Cc3nnc(-c4ccccc4Cl)o3)C3CC3)CC2=O)c1 (stereo not shown),-55.5
14,O=C(Nc1ccc(Oc2cccnc2)cc1)C1CCN(Cc2ccc(F)cc2)CC1,-55.2
15,COc1cc(CNCc2ccccc2)ccc1OCC(O)c1ccccc1.O=C(O)C(=O)O (stereo not shown),-24.9
16,Cn1c(SCC(=O)N2CCCc3ccccc32)nc2cccnc21,9.85
17,COc1ccc(-c2cc(C(=O)N3CCN(C(=O)c4ccco4)CC3)[nH]n2)cc1,-31.6
18,Cc1ccccc1-n1ncc2c1CC(C)(C)CC2NC(=O)CCN1Cc2ccccc2C1=O (stereo not shown),-3.54
19,Cc1ccccc1NC(=O)c1ccc(-n2cncn2)nc1,-14.1
20,COc1ccc(NC(=O)CN(c2ccc(OC)c(Cl)c2)S(=O)(=O)c2ccccc2)c(OC)c1,8.77
21,CCC(C)(C)n1nnnc1C(c1cc2ccc(OC)cc2[nH]c1=O)N1CCCCC1 (stereo not shown),-26.3
22,Cc1cccc(/C=C/C(=O)c2cc(Br)ccc(=O)c2O)c1,16.7
23,Cc1nc(SCC(=O)NC(=O)NC(C)(C)C)nc(C)c1C,-8.95
24,O=C(Nc1ccnn1C1CCN(C/C=C/c2ccccc2)CC1)C1CCCC1,-73
25,Cc1ccc(C(=O)c2c3ccccc3[n+]([O-])n2CCC(=O)O)cc1,14.4

row,Structure (SMILES),"hERG current change (%, negative = inhibition) at 10uM [%]"
1,Cn1c(SCC(=O)NNC(=O)Cc2ccccc2)nc2ccccc2c1=O,11.7
2,CN(Cc1c(C(=O)N2CCc3ccccc3C2)nc2ccc(Cl)cn12)C(C1CC1)C1CC1,-45.9
3,O=C(NC(=O)N1CCCCC1)c1ccc(Cl)cc1,15.7
4,CCOC(=O)C1CCN(S(=O)(=O)c2ccc(C)c(C(=O)NC3CCCCC3)c2)CC1,-55.8
5,COc1cccc(OC)c1C(=O)Nc1ccccc1C(=O)N1CCOCC1,5.4
6,Cc1cccc(CN2CCN(Cc3nc4c(s3)CCCC4)CC2CCO)n1 (stereo not shown),-28.6
7,COc1ccc2ncc(S(=O)(=O)c3ccccc3)c(N3CCC4(CC3)OCCO4)c2c1,-63.3
8,Cc1ccccc1N1CCN(C2CCCN(C(=O)CCC(=O)N(C)C)C2)CC1 (stereo not shown),9.34
9,NSc1nc(N)c2nc(-c3ccccc3)c(-c3ccccc3)nc2n1,4.96
10,CCn1c(=N)n(CCOc2ccc(OC)cc2)c2ccccc21,-55.1
11,Cc1ccccc1-c1noc(-c2ccc(Cl)cc2)n1,25.1
12,CCC(NC(=S)NCc1ccc(F)cc1)c1ccc(C)cc1 (stereo not shown),13.7
13,CCc1ccc2nc(SCC(=O)Nc3nnc(C)s3)c(C)cc2c1,16
14,O=C(CCc1nc2ccccc2[nH]1)N1CCN(C(=O)c2ccco2)CC1,6.93
15,CC(C)C1CCN(C(=O)C2CCC(=O)N(CCc3ccc(Cl)cc3)C2)CC1 (stereo not shown),-52.6
16,COc1ccc(N2CCN(CCNC(=O)Nc3ccc([N+](=O)[O-])cc3OC)CC2)cc1,-17.1
17,CCN1CCN(c2c(Cl)cccc2NC(=O)c2ccc3nsnc3c2)CC1,-49.5
18,CN(CCc1ccccn1)C(=O)CCC1CCCN(C(=O)c2ccccn2)C1 (stereo not shown),21.8
19,CCCn1c2ccccc2c2cnn(CC(=O)NCCCN3C(C)CCCC3C)c(=O)c21 (stereo not shown),-41.8
20,Cn1c(CN2CCCCC2)nc2cc(NC(=O)c3ccc(F)cc3)ccc21,-54.2
21,COc1cccc(C(=O)N2CCC(C(=O)NCc3ccco3)CC2)c1,-14.9
22,Cc1ccc(C(=O)N2CCCC2)cc1S(=O)(=O)N1CCOCC1,1.43
23,Cc1ccc(Sc2ccc(CN3CCCCC3)cc2[N+](=O)[O-])cc1,-27.4
24,Fc1ccccc1COc1ccc(/C=N/n2cnnc2)cc1,-12.2
